The source of these data is PubChem BioAssay AID686979 (National Center for Advancing Translational Sciences (NCATS), 2013).

SMILES strings stand for the structures. Screen size: about 420,000 compounds; about 50,000 (12%) were called active. Entries that show only a call come without a potency. Another 26% or so got no clear call; they are omitted. This excerpt belongs to a sample that is enriched for actives. A number with no mark means an inactive call. The call rests on the fitted dose curve; in most records, active means well fitted inhibition curve with a large enough effect; inconclusive means small, poorly fitted or top-dose-only effect; inactive means flat fitted curve, though single readings scatter.
Potency means the concentration at half of the fitted maximal effect.

This assay in a line: qHTS for Inhibitors of human tyrosyl-DNA phosphodiesterase 1 (TDP1): qHTS in cells in presence of CPT. Further: nearly all actives have a fitted effect of over 55% in size. To be noted: chicken DT40 Tdp1-/-;hTDP1 cells + 20 nM CPT, ATP luminescence, 48 h; series mostly up to 46.2 µM. A digest of the protocol:
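Chicken DT40 Tdp1-/- cells complemented with human TDP1, 400 cells/well, exposed to compounds plus 20 nM camptothecin for at least 48 h at 37 C; viability read as ATP content by CellTiter-Glo luminescence.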
(In general: qHTS replaces the single test concentration by a dilution series.)
For `COc1cccc(CN(C)CC(=O)NCc2ccccc2Cl)c1OC`, the Potency entry was “inactive”.
For the compound `CC1=C(C)CC(C(=O)NC(C)CCc2ccccc2)C(C(=O)O)C1` (configuration not stated), the Potency entry is “inactive”.
Same read-out and setting: for `CC(=O)O[C@H]1CC[C@@]2(C)C(=CC[C@@H]3[C@@H]2CC[C@]2(C)C(c4cccnc4)=CC[C@@H]32)C1` the value was “inactive”; for `COc1ccccc1C(=O)NC(CCSC)C(=O)NNC(=O)c1ccccc1C` (configuration not stated), “inactive”.
The same measure, in the same setting: for `O=C(Cn1[nH]c(=O)c2ccccc2c1=O)Nc1cccc(-c2nnc3n2CCCCC3)c1` the value was “inactive”.
`COC(=O)[C@@H]1C[C@H](NC(=O)c2ccccc2C(F)(F)F)CN1Cc1cccc(O)c1`: the activity change, negative = growth inhibition was 9.61% [at 9.04 µM].
As for `CC(C)(C)NC(=O)C(=O)NN=C1CCCCCCC1`, the Potency result is “inactive”.
On the same count and under the same terms, for `COc1ccc(OCCNS(=O)(=O)Cc2ccccc2)cc1` the value was “inactive”; for `CCc1nc2ccc(C(=O)Nc3cc(-c4ccccc4)ccc3OC)cn2c1N(CC)CC(=O)N(C)C`, 14.6 µM (active); for `O=C(Nn1c(-c2ccc(Cl)cc2)nc2ccccc2c1=O)c1cccnc1Cl`, “inactive”.
Same read-out and setting: for `CN(CCN1CCOCC1)Cc1nc(-c2ccc3c(c2)OCO3)no1` the value was “inactive”.
Consider `CCOc1ccc(CNC(=O)C2CCCN(c3nnc(C)c4c(C)n(-c5ccccc5)nc34)C2)cc1` (configuration not stated), for which the Potency is 13 µM (active).
As for `COC(=O)Cc1ccc(OCC(=O)Nc2ccc(OC(F)(F)F)cc2)cc1`, the Potency entry was “inactive”.
As to `O=C(O)C(CCc1ccccn1)c1ccccc1` (configuration not stated), the Potency entry is “inactive”.
Still for that read-out and setting: as for `O=C1C2CCCN2C(=O)N1CCCCN1CCN(c2cccc(C(F)(F)F)c2)CC1` (configuration not stated), the entry is “inactive”; as for `O=S(=O)(c1cccc(C(F)(F)F)c1)N1CCN(c2nc(-c3cccs3)nc3ccccc23)CC1`, “inactive”; as for `CC(=O)Nc1cccc(-c2cc(NC=O)c3ncc(-c4ccc(F)c(Cl)c4)n3c2)c1`, 23.1 µM (active).
Same read-out and setting: for `COc1ccc(NC(=O)c2sc3nc(-c4cc5cccc(OC)c5oc4=O)[nH]c(=O)c3c2C)cc1` the value was “inactive”.
On the same count and under the same terms, for `O=C1NC[C@H](CCCCN2CCN(CCc3ccccc3)C(=O)C2=O)N(CC2CCCCC2)C1=O` the value was “inactive”; for `C[C@]12C=CC(=O)C=C1CC[C@@H]1[C@@H]2C(=O)C[C@@]2(C)[C@H]1CC[C@]2(O)C(=O)CO`, “inactive”.
With `CCOc1ccccc1C(=O)NC1(C(F)(F)F)C(=O)Nc2c1c(=O)[nH]c(=O)n2-c1ccc(F)cc1` (configuration not stated), the Potency result is “inactive”.
Same read-out and setting: for `O=C(NCCCc1ccccc1)C1CCC(CNc2c(N3CCCCC3)c(=O)c2=O)CC1` (configuration not stated) the value was “inactive”; for `O=C(O)C1CCCN1C1=NS(=O)(=O)c2ccccc21` (configuration not stated), “inactive”; for `C=CCOC(=O)C1=C(C)NC(SCC(=O)OCC)=C(C#N)C1c1ccc(C)cc1` (configuration not stated), “inactive”.
As for `Cc1ccc2nc3c(cc(C(=O)NCCc4ccccc4)c(=N)n3CC3CCCO3)c(=O)n2c1` (configuration not stated), the Potency is 20.6 µM (active).
On the same count and under the same terms, as for `COc1cccc(-c2nn(C)c3sc(C(=O)N4CCN(c5ccccc5)CC4)cc23)c1`, the figure is 23.1 µM (active); as for `CCn1c(=S)[nH]c2cc(S(=O)(=O)N3CCOCC3)ccc21`, “inactive”.
As for `CC(C)OC(=O)CC(=O)CC(O)c1cccc([N+](=O)[O-])c1` (configuration not stated), the Potency result is “inactive”.
The same measure, in the same setting: for `CC(C)NC(=O)c1nn(-c2ccccc2F)nc1CO` the value was “inactive”; for `COc1ccc(CCN(C(=O)COc2ccccc2)c2nc(-c3ccccc3)cs2)cc1OC`, “inactive”; for `CCNC(=O)C1(C)CCCN(C(=O)c2c(C)noc2C)C1` (configuration not stated), “inactive”.
Regarding `CCC(C)(C)C1CCC(=NNC(=O)c2ccc(Br)o2)CC1` (configuration not stated), the Potency result is “inactive”.
Still for that read-out and setting: as for `Cc1ccn2c(-c3csc(Nc4ccc(C(=O)O)cc4)n3)c(C)nc2c1`, the entry is “inactive”; as for `Cc1ccc(C(=O)OC2=CC(=O)CC(C)(C)C2)cc1`, “inactive”; as for `CCS(=O)(=O)c1ccc(C(=O)NC)c(Cl)c1Cl`, “inactive”.
For the compound `CC(=O)Nc1cc2ccc(OC(C)=O)cc2oc1=O`, the Potency result is “inactive”.
Same read-out and setting: as for `COC(=O)C1=C(C(=O)OC)[C@@H]2N(C)c3ccccc3[C@@]23C[C@@H](C(=O)OC)N(C(=O)c2ccco2)C3=N1`, the entry is “inactive”; as for `Cc1ccc(Cc2c(-c3ccccc3)nc3ccc(Cl)cn23)cc1`, “inactive”.
Same read-out and setting: as for `CN(C)CCOc1cccc(Br)c1`, the entry is “inactive”; as for `Cc1ccc2c(c1)-c1c(cnn1CC(=O)Nc1ccccc1C#N)CO2`, “inactive”; as for `CC(C)CCNC(=O)CC1C(=O)N(Cc2ccccc2)C(C)c2nc3ccccc3n21` (configuration not stated), “inactive”.
On the same count and under the same terms, for `O=C(Nc1ccccc1)c1ccccc1Br` the value was “inactive”.
For `O=C1CC2(CCCC2)C(=O)N1CN1CCN(S(=O)(=O)c2ccc(F)cc2F)CC1`, the Potency entry was “inactive”.
Still for that read-out and setting: for `C=CCNC(=S)/N=c1/ccccn1Cc1ccccc1` the value was 7.31 µM (active); for `CC(C)c1ccc(NC(=O)c2ccc3c(O)c(S(=O)(=O)c4ccccc4)c(=O)[nH]c3c2)cc1`, “inactive”.
Still for that read-out and setting: as for `Cc1c(NC(=O)C(C)OC(=O)c2cc3c4ccccc4n(C)c3s2)c(=O)n(-c2ccccc2)n1C` (configuration not stated), the entry is “inactive”; as for `O=S1(=O)CCN(Cc2ccccc2)CC1`, “inactive”; as for `CCc1cc(-c2n[nH]c(=S)n2CC(C)C)cs1`, “inactive”.
Turning to `COC(=O)COc1ccc2c(=O)c(Oc3ccccc3Br)coc2c1`, the Potency result is “inactive”.
On the same count and under the same terms, for `Cc1nc(-c2ccccc2)sc1C(=O)/C=C/c1ccccc1` the value was 23.1 µM (active).
Same read-out and setting: as for `CN(C)c1ccc(C(CNS(=O)(=O)c2cc(F)ccc2F)N2CCOCC2)cc1` (configuration not stated), the entry is “inactive”.
As for `CC(Oc1ccccc1)C(=O)N[C@@H]1C(=O)N2[C@@H]1SC(C)(C)[C@@H]2C(=O)O` (some centres not stated), the Potency result was “inactive”.
For the compound `CC(OC(=O)CNC(=O)c1ccco1)C(=O)Nc1ccc(Cl)cn1` (configuration not stated), the Potency result was “inactive”.
As to `Cc1nc(C(F)(F)F)ccc1C(=O)N1CCC1(C)C(=O)NS(=O)(=O)c1ccc(F)cc1F` (configuration not stated), the Potency entry was “inactive”.
In the case of `COc1ccc(NC(=S)N2CCC(NC(=O)c3cccc(F)c3)CC2)cc1`, the Potency entry is “inactive”.
Still for that read-out and setting: for `Cc1c(NC(=O)c2cccnc2)c(=O)n(-c2ccccc2)n1C` the value was “inactive”.
On the same count and under the same terms, for `CCOc1ccc(C(=O)Nc2cccc(-c3ccc4nncn4n3)c2)cc1` the value was 20.6 µM (active).
On the same count and under the same terms, for `CCCOc1ccccc1C1CC(=O)Nc2cc3c(cc21)OCO3` (configuration not stated) the value was 2.31 µM (active).
For the compound `O=C(NCc1ccccc1Cl)C1CCN(S(=O)(=O)c2cccc3nonc23)CC1`, the Potency result was “inactive”.
Still for that read-out and setting: as for `COc1cc(C2/C(=C(\O)c3ccc4c(c3)CC(C)O4)C(=O)C(=O)N2c2nnc(C)s2)cc(OC)c1OC` (configuration not stated), the entry is “inactive”; as for `Cc1ccc(C(=O)OCC(=O)NC(=O)Cc2ccccc2)c(O)c1`, “inactive”; as for `O=C1N[C@H](Cc2c[nH]c3ccccc23)COC(=O)[C@H](Cc2ccc(F)cc2)C/C=C\C[C@H]1CC(=O)N(CCO)Cc1ccccc1`, 23.1 µM (active).
`NNc1nc2c(Cl)cccc2s1`: the Potency result was “inactive”.
On the same count and under the same terms, as for `Oc1c(C(c2ccccn2)N2CCOCC2)ccc2cccnc12` (configuration not stated), the figure is 16.4 µM (active); as for `CCc1ccc2[nH]c(=O)c(Cc3ccccc3)c(O)c2c1`, “inactive”; as for `Cc1ccc(-c2nc3c(C)cc(Br)cn3c2Cc2ccccc2)cc1`, “inactive”.
The same measure, in the same setting: for `Cc1cc(C(=O)NCCc2ccc(Cl)cc2)c(C)o1` the value was “inactive”; for `N/C(=N/O)c1cccn1Cc1ccccc1[N+](=O)[O-]`, “inactive”.
Regarding `COc1ccc(CN2CCc3nc(Nc4ccccc4)ncc3C2)c(OC)c1OC`, the Potency is 16.4 µM (active).
The same measure, in the same setting: as for `C[C@H]1Cn2cnc(C(=O)N[C@@H](Cc3c[nH]c4ccccc34)C(=O)OC(C)(C)C)c2C(=O)N1`, the entry is “inactive”; as for `COc1ccc(Cl)cc1NS(=O)(=O)c1cccc(C(=O)NC2CCC(O)CC2)c1` (configuration not stated), “inactive”; as for `Cc1ccc(S(=O)(=O)N(CC(O)CN2CCCCC2)c2cccc([N+](=O)[O-])c2)cc1` (configuration not stated), “inactive”.
On the same count and under the same terms, for `COc1ccc(NS(=O)(=O)c2cc3c(cc2C)N(C(C)=O)CCO3)cc1` the value was “inactive”.
On the same count and under the same terms, for `CCC(c1nnnn1Cc1ccco1)N(CCc1ccccc1)Cc1cc2ccc(OC)cc2[nH]c1=O` (configuration not stated) the value was 23.1 µM (active).
`O=C1NC(O)CCN1C1CC(O)C(CO)O1` (configuration not stated): the Potency result is “inactive”.
For the compound `O=c1[nH]c(CCl)nc2cc(-c3ccc(Cl)cc3)sc12`, the Potency was 5.17 µM (active).
On to `Cc1c(C)n2c(SCC(=O)NC3CCCC3)nnc2[nH]c1=O`, for which the Potency result is “inactive”.
Consider `CC(OC(=O)CCC(=O)c1ccccc1)C(=O)Nc1ccc(F)cc1` (configuration not stated), for which the Potency result is “inactive”.
As to `Cn1ncc2c(N3CCCCC3)nc(NCCCO)nc21`, the Potency result was “inactive”.
For `CSc1ncnc2c1ncn2CCCNCc1ccco1`, the Potency result is “inactive”.
The same measure, in the same setting: for `Cc1ccc2cccc([N+](=O)[O-])c2n1` the value was “inactive”.
Still for that read-out and setting: as for `CCCCCCCC1(C)NC(=O)N(CC(=O)Nc2cc(C)on2)C1=O` (configuration not stated), the entry is “inactive”; as for `CN(CC(=O)NCCN1CCOCC1)S(=O)(=O)c1ccc(F)cc1`, “inactive”.
Still for that read-out and setting: for `Cc1cc(C)c(C)c(S(=O)(=O)N[C@@H](C)C(=O)OC(C)C(=O)NC(N)=O)c1C` (some centres not stated) the value was “inactive”; for `CCOc1ccc(NC(=O)c2cn(C3CCCCC3)c(=O)c3c2c2ccccc2n3C)cc1`, “inactive”; for `COc1ccccc1N1CCN(Cc2ccc(OC)c3ccccc23)CC1`, 16.4 µM (active).
As for `O=C(NNC(=O)c1ccc(-c2ccccc2)cc1)Nc1ccccc1`, the Potency result was “inactive”.
The same measure, in the same setting: for `O=C(N/N=C/c1ccc2c(c1)OCO2)c1ccc(Cn2cc([N+](=O)[O-])cn2)o1` the value was “inactive”; for `Cc1ccccc1OCC(=O)Nc1ccc2c(c1)ncn2C`, “inactive”; for `COc1ccc(NC(=O)CN(C)C(=O)c2cccc(S(=O)(=O)N3CCN(c4ccccc4)CC3)c2)cc1`, 18.4 µM (active).
On the same count and under the same terms, for `CNC(=O)NC(=O)C(OC(=O)c1cccc(S(=O)(=O)N2CCCCC2)c1)c1ccccc1` (configuration not stated) the value was “inactive”; for `CC1CCN(C(=O)c2cccc(S(=O)(=O)N3CCCc4ccccc43)c2)CC1`, 16.4 µM (active); for `Cc1ccc2c(c1)C1CN(C)CCC1N2S(=O)(=O)c1cccc(F)c1` (configuration not stated), “inactive”.
Still for that read-out and setting: for `CCCC(=O)N1CCC1(C)C(=O)NCc1ccc(SC)cc1` (configuration not stated) the value was “inactive”; for `CC(=O)Nc1ccc(S(=O)(=O)N(C)c2nc3ccccc3nc2Cl)cc1`, “inactive”.
For `CCOC(=O)C(=CNNc1ccsc1C(=O)OC)C(=O)OCC`, the Potency is 18.4 µM (active).
`CCOC(=O)C1(Cc2cccc(OC)c2)CCCN(C(=O)CCSC)C1` (configuration not stated): the Potency entry was “inactive”.
The same measure, in the same setting: for `CCCN(CCC)c1c([N+](=O)[O-])c(=O)oc2ccccc12` the value was “inactive”; for `COc1ccccc1-c1c(C#N)c(N)nc2c1CCC2`, “inactive”.
Still for that read-out and setting: for `CCC(=O)Nc1ccc(C(=O)Nc2cccc(OC)c2)cc1` the value was “inactive”; for `CC(=O)c1c(C)n(-c2ccc(N(C)C)cc2)c2ccc(OCC(N)=O)cc12`, 18.4 µM (active); for `COc1ccc(CCN2C(=O)C(C)=C(C)C2=O)cc1OC`, “inactive”.
